Tests used:
[1] = molecular target: Death-associated protein kinase 1 (Homo sapiens) (UniProt P53355); conditions: at 10 µM
[2] = molecular target: Death-associated protein kinase 2 (Homo sapiens) (UniProt Q9UIK4); conditions: at 1 µM
[3] = molecular target: Death-associated protein kinase 2 (Homo sapiens) (UniProt Q9UIK4); conditions: at 10 µM
[4] = molecular target: T1, Serine/threonine-protein kinase DCLK2 (Homo sapiens) (UniProt Q8N568); conditions: at 1 µM
T1 sequence (whole entry): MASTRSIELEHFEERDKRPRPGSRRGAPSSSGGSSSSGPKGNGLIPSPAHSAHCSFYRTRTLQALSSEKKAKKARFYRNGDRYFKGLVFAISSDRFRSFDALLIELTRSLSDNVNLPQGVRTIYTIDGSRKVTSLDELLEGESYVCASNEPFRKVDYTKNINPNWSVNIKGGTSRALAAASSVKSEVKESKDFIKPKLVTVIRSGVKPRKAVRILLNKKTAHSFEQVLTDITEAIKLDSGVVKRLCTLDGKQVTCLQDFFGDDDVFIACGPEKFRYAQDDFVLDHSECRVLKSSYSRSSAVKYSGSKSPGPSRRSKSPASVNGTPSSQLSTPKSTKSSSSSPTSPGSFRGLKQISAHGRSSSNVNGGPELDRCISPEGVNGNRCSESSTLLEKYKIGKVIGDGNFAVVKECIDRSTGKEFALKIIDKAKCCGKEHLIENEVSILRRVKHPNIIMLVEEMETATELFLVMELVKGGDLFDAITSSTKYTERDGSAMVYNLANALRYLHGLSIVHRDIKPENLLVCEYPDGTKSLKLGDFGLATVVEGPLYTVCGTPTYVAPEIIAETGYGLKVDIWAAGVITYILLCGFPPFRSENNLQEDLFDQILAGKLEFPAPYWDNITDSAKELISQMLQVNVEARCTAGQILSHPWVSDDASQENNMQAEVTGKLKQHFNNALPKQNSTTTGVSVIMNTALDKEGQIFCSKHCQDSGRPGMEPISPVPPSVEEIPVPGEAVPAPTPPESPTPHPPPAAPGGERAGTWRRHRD

[5] = molecular target: T1, Serine/threonine-protein kinase DCLK2 (Homo sapiens); conditions: at 10 µM
[6] = molecular target: T2, Discoidin domain-containing receptor 2 (Homo sapiens) (UniProt Q16832); conditions: at 1 µM
T2 sequence (whole entry): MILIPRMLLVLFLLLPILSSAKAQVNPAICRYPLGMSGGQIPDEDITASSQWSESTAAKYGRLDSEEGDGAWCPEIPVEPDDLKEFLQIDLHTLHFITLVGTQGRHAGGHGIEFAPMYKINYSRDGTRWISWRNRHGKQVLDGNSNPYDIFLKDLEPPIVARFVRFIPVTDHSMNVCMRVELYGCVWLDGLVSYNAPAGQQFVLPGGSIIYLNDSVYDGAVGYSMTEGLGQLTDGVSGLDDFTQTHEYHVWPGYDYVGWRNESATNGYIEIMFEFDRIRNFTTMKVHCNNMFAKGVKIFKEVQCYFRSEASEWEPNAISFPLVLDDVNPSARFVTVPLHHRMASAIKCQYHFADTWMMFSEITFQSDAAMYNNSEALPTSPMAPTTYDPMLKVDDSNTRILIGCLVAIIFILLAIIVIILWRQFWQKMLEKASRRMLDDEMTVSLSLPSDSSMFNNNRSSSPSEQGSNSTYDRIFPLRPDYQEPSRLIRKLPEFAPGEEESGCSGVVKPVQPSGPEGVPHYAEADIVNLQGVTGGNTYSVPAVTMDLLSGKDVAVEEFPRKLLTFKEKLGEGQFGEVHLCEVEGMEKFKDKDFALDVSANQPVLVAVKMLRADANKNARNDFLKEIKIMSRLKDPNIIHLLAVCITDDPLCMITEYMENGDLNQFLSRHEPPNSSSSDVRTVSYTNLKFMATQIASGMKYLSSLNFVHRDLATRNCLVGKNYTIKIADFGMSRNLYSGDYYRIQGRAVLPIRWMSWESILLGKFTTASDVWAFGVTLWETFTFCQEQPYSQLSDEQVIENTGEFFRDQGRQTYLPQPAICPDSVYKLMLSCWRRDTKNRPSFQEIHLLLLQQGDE

[7] = molecular target: T3, Myotonin-protein kinase (Homo sapiens) (UniProt Q09013); conditions: at 1 µM
T3 sequence (whole entry): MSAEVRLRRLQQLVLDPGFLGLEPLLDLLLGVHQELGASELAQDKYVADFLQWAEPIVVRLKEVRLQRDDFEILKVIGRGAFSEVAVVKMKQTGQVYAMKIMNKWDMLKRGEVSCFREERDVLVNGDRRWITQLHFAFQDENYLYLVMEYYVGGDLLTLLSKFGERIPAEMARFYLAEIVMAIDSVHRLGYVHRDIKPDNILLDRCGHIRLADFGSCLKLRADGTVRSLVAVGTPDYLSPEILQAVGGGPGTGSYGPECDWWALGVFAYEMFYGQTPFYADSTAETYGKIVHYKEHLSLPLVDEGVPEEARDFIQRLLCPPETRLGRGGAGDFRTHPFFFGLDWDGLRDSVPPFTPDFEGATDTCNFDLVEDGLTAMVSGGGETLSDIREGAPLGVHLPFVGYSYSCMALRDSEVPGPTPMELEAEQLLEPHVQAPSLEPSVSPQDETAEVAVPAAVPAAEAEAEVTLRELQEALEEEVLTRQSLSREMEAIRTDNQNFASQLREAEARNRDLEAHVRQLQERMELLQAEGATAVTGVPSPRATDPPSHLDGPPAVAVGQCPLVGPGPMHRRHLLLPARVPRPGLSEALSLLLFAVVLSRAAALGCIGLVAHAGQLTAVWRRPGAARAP

[8] = molecular target: T3, Myotonin-protein kinase (Homo sapiens); conditions: at 10 µM
[9] = molecular target: T4, Serine/threonine-protein kinase 17A (Homo sapiens) (UniProt Q9UEE5); conditions: at 10 µM
T4 sequence (whole entry): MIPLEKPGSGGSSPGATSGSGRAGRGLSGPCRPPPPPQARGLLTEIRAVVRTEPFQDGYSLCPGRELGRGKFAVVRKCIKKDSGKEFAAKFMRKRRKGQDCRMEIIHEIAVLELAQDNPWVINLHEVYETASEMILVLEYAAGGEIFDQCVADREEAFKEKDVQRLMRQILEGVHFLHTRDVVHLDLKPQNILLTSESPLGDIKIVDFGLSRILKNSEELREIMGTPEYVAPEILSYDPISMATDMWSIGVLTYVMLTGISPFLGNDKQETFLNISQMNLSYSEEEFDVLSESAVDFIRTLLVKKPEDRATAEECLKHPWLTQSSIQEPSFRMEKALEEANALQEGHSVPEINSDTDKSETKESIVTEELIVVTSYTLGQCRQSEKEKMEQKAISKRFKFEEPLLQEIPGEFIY

[10] = molecular target: T5, Ephrin type-A receptor 1 (Homo sapiens) (UniProt P21709); conditions: at 1 µM
T5 sequence (whole entry): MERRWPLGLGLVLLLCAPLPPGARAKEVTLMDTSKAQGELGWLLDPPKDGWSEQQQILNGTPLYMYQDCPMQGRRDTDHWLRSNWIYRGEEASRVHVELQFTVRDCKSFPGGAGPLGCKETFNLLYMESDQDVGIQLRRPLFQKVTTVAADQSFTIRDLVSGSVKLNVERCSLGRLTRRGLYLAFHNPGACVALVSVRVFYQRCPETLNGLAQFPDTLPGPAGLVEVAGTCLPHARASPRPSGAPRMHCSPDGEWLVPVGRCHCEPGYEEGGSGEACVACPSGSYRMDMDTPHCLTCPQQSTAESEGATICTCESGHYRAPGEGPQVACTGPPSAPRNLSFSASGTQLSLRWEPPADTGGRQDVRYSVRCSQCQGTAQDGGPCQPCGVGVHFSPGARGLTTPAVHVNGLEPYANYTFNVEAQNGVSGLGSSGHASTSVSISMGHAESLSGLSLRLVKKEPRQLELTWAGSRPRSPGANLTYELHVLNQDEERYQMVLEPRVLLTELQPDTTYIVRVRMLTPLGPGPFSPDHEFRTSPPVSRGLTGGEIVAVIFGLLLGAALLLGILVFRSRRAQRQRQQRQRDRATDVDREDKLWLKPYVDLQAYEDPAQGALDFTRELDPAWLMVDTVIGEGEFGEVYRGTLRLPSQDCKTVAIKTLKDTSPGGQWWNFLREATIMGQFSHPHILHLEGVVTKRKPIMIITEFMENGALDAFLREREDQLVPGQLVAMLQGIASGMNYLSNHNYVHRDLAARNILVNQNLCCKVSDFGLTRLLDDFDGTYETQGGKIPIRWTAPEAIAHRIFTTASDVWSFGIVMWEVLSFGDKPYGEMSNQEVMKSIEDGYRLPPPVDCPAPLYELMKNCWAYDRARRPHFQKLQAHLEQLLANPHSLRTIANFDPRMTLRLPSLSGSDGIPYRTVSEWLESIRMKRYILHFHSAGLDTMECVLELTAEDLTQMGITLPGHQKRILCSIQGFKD

[11] = molecular target: T5, Ephrin type-A receptor 1 (Homo sapiens); conditions: at 10 µM
[12] = molecular target: Ephrin type-A receptor 2 (Homo sapiens) (UniProt P29317); conditions: at 1 µM
[13] = molecular target: Ephrin type-A receptor 2 (Homo sapiens) (UniProt P29317); conditions: at 10 µM
[14] = molecular target: T6, Ephrin type-A receptor 3 (Homo sapiens) (UniProt P29320); conditions: at 1 µM
T6 sequence (whole entry): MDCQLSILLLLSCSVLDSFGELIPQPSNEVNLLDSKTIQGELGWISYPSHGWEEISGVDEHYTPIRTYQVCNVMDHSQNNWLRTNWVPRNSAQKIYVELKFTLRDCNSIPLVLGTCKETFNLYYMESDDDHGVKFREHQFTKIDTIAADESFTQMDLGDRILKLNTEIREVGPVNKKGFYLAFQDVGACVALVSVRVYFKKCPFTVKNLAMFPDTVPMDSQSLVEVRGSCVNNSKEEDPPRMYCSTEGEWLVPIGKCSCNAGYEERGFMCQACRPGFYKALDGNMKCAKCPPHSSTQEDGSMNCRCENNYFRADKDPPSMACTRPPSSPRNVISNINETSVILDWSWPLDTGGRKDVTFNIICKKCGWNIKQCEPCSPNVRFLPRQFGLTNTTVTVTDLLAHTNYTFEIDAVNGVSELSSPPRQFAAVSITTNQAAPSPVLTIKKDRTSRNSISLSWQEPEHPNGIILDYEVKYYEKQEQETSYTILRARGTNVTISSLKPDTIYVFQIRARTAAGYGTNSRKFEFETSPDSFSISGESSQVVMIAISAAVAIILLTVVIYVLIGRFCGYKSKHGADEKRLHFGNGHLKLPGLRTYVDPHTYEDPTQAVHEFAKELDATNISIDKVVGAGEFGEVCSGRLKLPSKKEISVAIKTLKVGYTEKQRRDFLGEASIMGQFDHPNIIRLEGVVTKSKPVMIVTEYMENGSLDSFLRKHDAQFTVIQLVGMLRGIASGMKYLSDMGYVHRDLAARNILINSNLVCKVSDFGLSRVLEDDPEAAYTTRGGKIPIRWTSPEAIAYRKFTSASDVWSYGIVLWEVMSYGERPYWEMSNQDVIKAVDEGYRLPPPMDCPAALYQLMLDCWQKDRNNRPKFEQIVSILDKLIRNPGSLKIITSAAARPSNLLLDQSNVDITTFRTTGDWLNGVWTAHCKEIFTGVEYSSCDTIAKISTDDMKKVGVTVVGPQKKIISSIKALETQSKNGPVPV

[15] = molecular target: T4, Serine/threonine-protein kinase 17A (Homo sapiens); conditions: at 1 µM
[16] = molecular target: T7, Dual specificity tyrosine-phosphorylation-regulated kinase 2 (Homo sapiens) (UniProt Q92630); conditions: at 1 µM
T7 sequence (whole entry): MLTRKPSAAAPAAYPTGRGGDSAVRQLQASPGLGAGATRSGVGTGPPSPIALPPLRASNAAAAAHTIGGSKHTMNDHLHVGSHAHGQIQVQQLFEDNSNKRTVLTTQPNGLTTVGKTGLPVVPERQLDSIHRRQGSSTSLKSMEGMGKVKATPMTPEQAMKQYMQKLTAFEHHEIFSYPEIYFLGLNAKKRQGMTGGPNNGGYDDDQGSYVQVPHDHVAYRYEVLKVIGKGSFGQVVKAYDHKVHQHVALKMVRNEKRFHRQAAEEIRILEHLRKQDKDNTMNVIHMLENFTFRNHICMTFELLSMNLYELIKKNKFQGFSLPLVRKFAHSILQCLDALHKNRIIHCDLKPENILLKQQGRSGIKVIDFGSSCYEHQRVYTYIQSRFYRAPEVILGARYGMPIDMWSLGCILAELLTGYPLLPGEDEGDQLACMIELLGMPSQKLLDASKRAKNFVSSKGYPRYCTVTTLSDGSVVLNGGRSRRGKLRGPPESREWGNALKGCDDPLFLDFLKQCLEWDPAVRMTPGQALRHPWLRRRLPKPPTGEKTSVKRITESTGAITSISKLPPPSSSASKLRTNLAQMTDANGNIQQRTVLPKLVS

[17] = molecular target: T7, Dual specificity tyrosine-phosphorylation-regulated kinase 2 (Homo sapiens); conditions: at 10 µM
[18] = molecular target: Epidermal growth factor receptor (Homo sapiens) (UniProt P00533); conditions: at 1 µM
[19] = molecular target: Epidermal growth factor receptor (Homo sapiens) (UniProt P00533); conditions: at 10 µM

Chain of Ephrin type-A receptor 2 (Homo sapiens) (P29317 whole entry): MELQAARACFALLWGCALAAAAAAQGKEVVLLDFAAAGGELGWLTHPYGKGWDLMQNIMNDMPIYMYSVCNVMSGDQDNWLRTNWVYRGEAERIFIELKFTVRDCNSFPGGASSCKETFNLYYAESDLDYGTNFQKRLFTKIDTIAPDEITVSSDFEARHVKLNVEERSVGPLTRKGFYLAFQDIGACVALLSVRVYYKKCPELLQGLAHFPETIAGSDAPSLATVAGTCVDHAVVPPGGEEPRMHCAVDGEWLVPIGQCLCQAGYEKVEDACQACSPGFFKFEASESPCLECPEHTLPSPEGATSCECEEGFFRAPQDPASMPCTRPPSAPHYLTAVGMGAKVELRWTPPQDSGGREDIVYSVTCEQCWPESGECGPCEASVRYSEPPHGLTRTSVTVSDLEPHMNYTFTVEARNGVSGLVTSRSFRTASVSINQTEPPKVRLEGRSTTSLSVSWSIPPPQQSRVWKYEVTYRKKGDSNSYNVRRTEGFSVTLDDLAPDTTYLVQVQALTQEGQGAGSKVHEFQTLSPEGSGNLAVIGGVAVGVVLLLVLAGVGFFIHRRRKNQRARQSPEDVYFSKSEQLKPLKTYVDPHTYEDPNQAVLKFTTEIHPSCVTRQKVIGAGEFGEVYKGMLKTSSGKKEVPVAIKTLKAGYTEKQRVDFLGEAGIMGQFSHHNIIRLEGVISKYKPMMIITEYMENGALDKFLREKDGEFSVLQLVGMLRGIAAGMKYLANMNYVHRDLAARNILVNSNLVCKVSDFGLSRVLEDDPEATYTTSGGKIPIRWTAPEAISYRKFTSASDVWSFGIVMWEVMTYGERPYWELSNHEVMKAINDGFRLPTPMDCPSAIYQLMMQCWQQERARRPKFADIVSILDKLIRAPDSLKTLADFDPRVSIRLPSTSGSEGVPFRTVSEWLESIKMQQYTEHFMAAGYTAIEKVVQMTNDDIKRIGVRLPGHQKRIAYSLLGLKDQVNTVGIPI
Chain of Death-associated protein kinase 1 (Homo sapiens) (P53355 whole entry, looked up): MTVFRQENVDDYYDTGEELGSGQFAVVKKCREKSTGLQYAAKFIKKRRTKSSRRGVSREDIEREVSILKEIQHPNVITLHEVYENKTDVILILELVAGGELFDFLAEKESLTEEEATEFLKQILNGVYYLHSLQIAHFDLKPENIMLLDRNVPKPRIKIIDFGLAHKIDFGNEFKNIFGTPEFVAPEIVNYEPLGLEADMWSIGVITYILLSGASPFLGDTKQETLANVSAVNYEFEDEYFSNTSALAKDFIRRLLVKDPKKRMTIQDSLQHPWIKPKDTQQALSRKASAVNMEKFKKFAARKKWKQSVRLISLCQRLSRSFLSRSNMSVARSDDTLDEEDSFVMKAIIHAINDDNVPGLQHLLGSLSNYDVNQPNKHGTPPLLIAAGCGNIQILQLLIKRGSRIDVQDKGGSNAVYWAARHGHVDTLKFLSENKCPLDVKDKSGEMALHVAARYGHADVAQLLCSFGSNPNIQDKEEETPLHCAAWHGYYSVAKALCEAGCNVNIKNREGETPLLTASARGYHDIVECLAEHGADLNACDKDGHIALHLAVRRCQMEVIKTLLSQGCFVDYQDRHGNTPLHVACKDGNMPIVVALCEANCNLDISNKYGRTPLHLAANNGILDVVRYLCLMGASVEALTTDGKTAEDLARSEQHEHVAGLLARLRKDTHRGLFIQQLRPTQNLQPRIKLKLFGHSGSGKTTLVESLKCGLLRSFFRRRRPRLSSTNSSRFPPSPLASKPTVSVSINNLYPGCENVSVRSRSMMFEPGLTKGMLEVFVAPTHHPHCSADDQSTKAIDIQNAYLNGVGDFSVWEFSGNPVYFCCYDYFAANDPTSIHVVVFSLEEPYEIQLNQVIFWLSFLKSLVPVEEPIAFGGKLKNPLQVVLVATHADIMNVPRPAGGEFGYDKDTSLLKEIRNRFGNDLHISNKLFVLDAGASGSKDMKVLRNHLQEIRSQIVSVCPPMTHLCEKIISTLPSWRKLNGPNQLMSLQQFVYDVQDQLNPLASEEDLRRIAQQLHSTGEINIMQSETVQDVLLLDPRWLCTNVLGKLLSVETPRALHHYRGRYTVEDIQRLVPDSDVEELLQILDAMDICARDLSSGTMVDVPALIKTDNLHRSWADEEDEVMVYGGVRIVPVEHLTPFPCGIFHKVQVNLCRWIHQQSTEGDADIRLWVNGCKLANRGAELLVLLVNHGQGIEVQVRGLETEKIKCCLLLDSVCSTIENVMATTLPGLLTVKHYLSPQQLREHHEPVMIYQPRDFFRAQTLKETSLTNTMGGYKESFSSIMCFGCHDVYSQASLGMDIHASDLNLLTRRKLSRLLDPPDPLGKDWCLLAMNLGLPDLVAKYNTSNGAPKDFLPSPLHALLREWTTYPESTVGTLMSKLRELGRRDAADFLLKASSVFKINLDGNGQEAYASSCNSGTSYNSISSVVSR
Chain of Death-associated protein kinase 2 (Homo sapiens) (Q9UIK4 whole entry, looked up): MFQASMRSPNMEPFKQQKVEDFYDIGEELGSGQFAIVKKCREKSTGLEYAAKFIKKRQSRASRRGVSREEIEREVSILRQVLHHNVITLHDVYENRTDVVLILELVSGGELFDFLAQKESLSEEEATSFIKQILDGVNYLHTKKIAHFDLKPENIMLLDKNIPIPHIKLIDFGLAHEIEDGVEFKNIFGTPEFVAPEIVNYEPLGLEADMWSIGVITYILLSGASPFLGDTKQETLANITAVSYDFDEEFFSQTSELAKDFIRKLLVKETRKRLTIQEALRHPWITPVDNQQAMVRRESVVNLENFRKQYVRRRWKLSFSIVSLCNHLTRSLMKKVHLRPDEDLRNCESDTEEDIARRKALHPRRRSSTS
Chain of Epidermal growth factor receptor (Homo sapiens) (P00533 whole entry): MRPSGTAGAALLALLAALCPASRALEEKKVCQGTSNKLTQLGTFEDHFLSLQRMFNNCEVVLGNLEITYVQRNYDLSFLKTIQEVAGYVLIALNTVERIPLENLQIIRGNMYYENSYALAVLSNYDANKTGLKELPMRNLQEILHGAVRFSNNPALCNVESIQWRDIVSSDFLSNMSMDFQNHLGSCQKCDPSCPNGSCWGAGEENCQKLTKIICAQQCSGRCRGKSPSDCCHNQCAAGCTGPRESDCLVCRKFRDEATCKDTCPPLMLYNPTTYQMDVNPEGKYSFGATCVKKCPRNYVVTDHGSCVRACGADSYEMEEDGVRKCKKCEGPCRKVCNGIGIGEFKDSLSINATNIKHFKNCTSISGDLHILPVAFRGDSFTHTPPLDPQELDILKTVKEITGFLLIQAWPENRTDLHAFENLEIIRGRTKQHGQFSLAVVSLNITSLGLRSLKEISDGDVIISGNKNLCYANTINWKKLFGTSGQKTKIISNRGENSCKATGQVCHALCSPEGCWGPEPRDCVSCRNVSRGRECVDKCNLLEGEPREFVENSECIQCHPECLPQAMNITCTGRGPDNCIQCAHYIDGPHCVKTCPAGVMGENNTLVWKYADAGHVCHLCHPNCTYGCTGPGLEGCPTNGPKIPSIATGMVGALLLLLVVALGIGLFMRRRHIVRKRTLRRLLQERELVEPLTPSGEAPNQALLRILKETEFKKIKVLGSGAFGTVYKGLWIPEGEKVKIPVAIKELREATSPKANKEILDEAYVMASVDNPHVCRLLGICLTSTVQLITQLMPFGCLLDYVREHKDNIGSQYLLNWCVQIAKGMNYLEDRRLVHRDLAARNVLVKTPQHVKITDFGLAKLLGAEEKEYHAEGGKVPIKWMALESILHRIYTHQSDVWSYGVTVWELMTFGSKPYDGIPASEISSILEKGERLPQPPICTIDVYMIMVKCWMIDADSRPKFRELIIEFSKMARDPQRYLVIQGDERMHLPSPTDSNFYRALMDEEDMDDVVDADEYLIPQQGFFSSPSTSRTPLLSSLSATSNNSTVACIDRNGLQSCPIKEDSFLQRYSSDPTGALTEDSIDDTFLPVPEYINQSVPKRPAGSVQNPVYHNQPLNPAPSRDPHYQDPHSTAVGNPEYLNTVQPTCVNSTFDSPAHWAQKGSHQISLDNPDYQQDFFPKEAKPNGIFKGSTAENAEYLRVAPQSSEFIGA

Row | SMILES | residual activity [1] [%] | residual activity [2] [%] | residual activity [3] [%] | residual activity [4] [%] | residual activity [5] [%] | residual activity [6] [%] | residual activity [7] [%] | residual activity [8] [%] | residual activity [9] [%] | residual activity [10] [%] | residual activity [11] [%] | residual activity [12] [%] | residual activity [13] [%] | residual activity [14] [%] | residual activity [15] [%] | residual activity [16] [%] | residual activity [17] [%] | residual activity [18] [%] | residual activity [19] [%]
1 | COc1ccc2c(c1)c(C1=C(c3c[nH]c4ccccc34)C(=O)NC1=O)cn2CCCN(C)C | 76 | 71 | 32 | 54 | 55 | 111 | 103 | 104 | 27 | 71 | 42 | 104 | 33 | 106 |  |  |  |  | 
2 | O=C1Nc2ccc(Cl)cc2/C1=C/c1cc(Cl)c(O)c(Cl)c1 | 46 | 69 | 28 | 61 | 73 |  |  | 138 | 17 | 84 | 87 | 99 | 76 | 91 | 71 | 83 | 70 |  | 
3 | Oc1cccc(-c2nc(N3CCOCC3)c3oc4ncccc4c3n2)c1 | 76 | 93 |  | 94 | 65 |  |  |  | 86 | 91 |  |  |  |  | 116 | 94 | 98 | 119 | 119
